Test [1] can be described thus: qHTS profiling of the MIPE4 collection as inhibitors of Plasmodium falciparum (DD2) proliferation (Rep 2) (AID 743346; call rule not given here). To be noted: P. falciparum Dd2 in erythrocytes, SYBR Green DNA, 72 h; at 28.5 µM unless noted. An outline of the steps:
(§1)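 Parasite DNA was quantified by SYBR Green I fluorescence (ex 485, em 535 nm) after overnight lysis in saponin/Triton buffer at room temperature. Cultures at 0.3% parasitemia and 2.5% hematocrit were first exposed to compound for 72 h at 37 C; signals were normalised to artemisinin (0.29 uM) and vehicle wells.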
(In general: Quantitative high-throughput screening tests each substance at several concentrations.)

Test [2] is described as follows: qHTS profiling of the MIPE4 collection as inhibitors of Plasmodium falciparum (HB3) proliferation (AID 743347; call rule not given here;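 also: plate controls were DMSO vehicle wells for no effect and artemisinin wells for full effect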). To be noted: P. falciparum HB3 in erythrocytes, SYBR Green DNA, 72 h; at 28.5 µM unless noted. An outline of the steps:
as §1

Test [3] is described as follows: High-throughput drug toxicity screening in the BPDCN cell line Cal-1 (AID 1224825; call rule not given here). To be noted: Cal-1 BPDCN cell viability, qHTS; at 45.8 µM (top of the series) unless noted. A digest of the protocol:
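Percent activity derived from CellTiter-Glo luminescence, scaling DMSO to 100% and 9.2 uM final bortezomib to 0%. BPDCN Cal-1 cells (500/well, RPMI plus 10% FBS) incubated with compounds 48 hours at 37C before reading.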

A short description of test [4]: qHTS assay for measurement of the activity of small molecule inhibitors on Zika virus induced Caspase-3 activity in human astrocytoma cells (AID 1224859). Also: potency is read from the fitted curve at half-maximal effect. A digest of the protocol:
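Luminescent caspase-3/7 read-out (30 min reagent, room temperature) in human SNB-19 cells infected 6 h with ZIKV (2 FFU/cell) after 1 h compound pre-incubation; Data were normalised to uninfected and infected wells.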

Test [5] in a line: qHTS Screen of the MIPE 4.0 Collection Against Ewings Sarcoma (RDES) (AID 1259252). Also: nearly all actives have a fitted effect of over 35% in size. Also: potency is read from the fitted curve at half-maximal effect. A digest of the protocol: (§2)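 Cells plated in serum-containing RPMI (5% FBS) and treated with compound dilutions for 48 h. Readout luminescent viability; normalization relied on vehicle (no inhibition) and media-only columns (full inhibition).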
Test [6] can be described thus: qHTS Screen of the MIPE 4.0 Collection Against Ewings Sarcoma (TC71) (AID 1259253). Also: nearly all actives have a fitted effect of over 40% in size. Also: potency is read from the fitted curve at half-maximal effect. An outline of the steps:
as §2

Test [7] is described as follows: qHTS Screen of the MIPE 4.0 Collection Against Ewings Sarcoma (EW8) (AID 1259255). Also: nearly all actives have a fitted effect of over 35% in size. Also: potency is read from the fitted curve at half-maximal effect.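 As to viability: 100% = DMSO-treated cells and 0% = medium-only wells without cells.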 An outline of the steps: as §2
Test [8] in a line: P-glycoprotein substrates identified in KB-3-1 adenocarcinoma cell line, qHTS therapeutic library screen (AID 1346986). Also: nearly all actives have a fitted effect of over 60% in size. To be noted: KB-3-1 parental cells viability, CellTiter-Glo, 72 h; at 44.5 µM (top of the series). An outline of the steps:
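Dose-response cytotoxicity, KB-3-1 vs P-gp-high KB-8-5-11, no colchicine in assay medium. Read: CellTiter-Glo at 72 h.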

Test [9] can be described thus: qHTS assay to identify small molecule inhibitors of chordoma cells - UCH-1 (AID 1259355). Also: % is scaled to controls: 0 for no effect and ±100 for the full control effect; nearly all actives have a fitted effect of over 55% in size. An outline of the steps: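 800 cells/well, overnight attach; compounds pinned at 15 concs, then auranofin/camptothecin/doxorubicin/rubitecan/topotecan combo added; 48hr 37 C, 5% CO2; CellTiter-Glo, 30min RT, luminescence.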
A short description of test [10]: qHTS assay to identify small molecule inhibitors of chordoma cells - UCH-2 (AID 1259356). Also: % is scaled to controls: 0 for no effect and ±100 for the full control effect.
Test [11] is described as follows: P-glycoprotein substrates identified in KB-8-5-11 adenocarcinoma cell line, qHTS therapeutic library screen (AID 1346987). Also: nearly all actives have a fitted effect of over 65% in size. Also: potency is read from the fitted curve at half-maximal effect. A digest of the protocol: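 In this qHTS, P-gp-rich KB-8-5-11 cells received library compounds across a concentration range. Viability was quantified by luminescence after 72 h at 37 degree C.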
Test [12] is described as follows: qHTS assay for measurement of the activity of small molecule inhibitors on Zika virus induced Caspase-3 activity in human iPSC derived neural progenitor cells (hNPCs) (AID 1224857). Also: nearly all actives have a fitted effect of over 65% in size. Also: potency is read from the fitted curve at half-maximal effect. A digest of the protocol:
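Percent inhibition of virus-induced caspase-3/7 luminescence (Caspase-Glo), scaled between uninfected cells and Zika-infected cells. hNPCs received compound 1 hr before ZIKV at 2 FFU/cell, with 6 hours infection at 37 C.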

Test [13] can be described thus: qHTS Screen of the MIPE 4.0 Collection Against Ewings Sarcoma (TC32) (AID 1259256). Also: nearly all actives have a fitted effect of over 45% in size. Also: potency is read from the fitted curve at half-maximal effect. An outline of the steps:
as §2

Here are results for eleven compounds from PubChem BioAssay (NCATS).

Several values for one entry are separate records, joined by “and”; a condition that tells them apart may be missing. Identical values can stand only once. Inconclusive results are not listed. Some structures have more than one record in an assay (separate samples or runs), and their calls can disagree. Activity calls are given as the source filed them. Unless noted, calls follow the shape of the dose curve; as a rule, active = well fitted curve in the direction sought with a large enough effect; inconclusive = small, poorly fitted or top-dose-only effect, or another doubt; inactive = no such curve, though single readings can be large; an effect the other way counts as inactive or inconclusive.

As to `OCc1ccc(-c2nn(Cc3ccccc3)c3ccccc23)o1`, the parasite growth, % of control (lower = inhibition) in test [1] amounted to 73.7%. The compound further displayed a growth, % of control in test [2] of 21.8%. In addition, the viability (% of control) in [3] came to 104%. For the same compound, the Potency entry in test [4] was “inactive”. For the same compound, the Potency is 2.64 µM (active) in test [5], 14.8 µM (active) in [6] and 1.18 µM (active) in [7]. In test [8], the outcome was inactive.
As for `CCC(C)(C)c1ccc(CC(C)CN2C[C@@H](C)O[C@@H](C)C2)cc1` (some centres undefined), the parasite growth, % of control (lower = inhibition) in [1] was 39%. For the same compound, the growth, % of control in [2] stood at 26.4%. The viability (% of control) in [3] was found to be 108%. The Potency entry in test [4], in test [5], in [6], in test [7], in [9] and in test [10] was “inactive” in each case. In [11], the Potency result is “inactive”.
For the compound `Cc1nnc(C(=O)NC(C)(C)c2nc(C(=O)NCc3ccc(F)cc3)c(O)c(=O)n2C)o1`, the parasite growth, % of control (lower = inhibition) in test [1] turned out to be 81.9%. In test [2], this compound displayed a growth, % of control of 79.5%. Besides, the viability (% of control) in test [3] was 134%. For the same compound, the Potency entry in [12], in test [4], in test [5], in test [6], in test [7] and in test [13] was “inactive” throughout. The Potency result in test [11] was “inactive”.
As to `O=S(=O)(O)CCS`, in test [1], the parasite growth, % of control (lower = inhibition) came to 78.8%. This compound returned a growth, % of control in test [2] of 66.6%. Also, the viability (% of control) in test [3] stood at 32.1%. In addition, the Potency result in test [12], in [4], in test [6], in [7], in [9] and in test [10] was “inactive” each time. Besides, the Potency entry in [11] was “inactive”.
Turning to `CCN(C)C(=O)Oc1cccc([C@H](C)N(C)C)c1`, the viability (% of control) in [3] was 73.8%. For the same compound, the Potency entry in test [4], in [5], in test [6], in test [7], in test [13] and in test [10] was “inactive” throughout. Also, in [11], the Potency result was “inactive”.
`CCCc1cc(C(N)=S)ccn1` yielded a parasite growth, % of control (lower = inhibition) in [1] of 14%. Besides, the growth, % of control in test [2] worked out at 6.05%. Besides, in [3], the viability (% of control) was determined as 93.7%. For the same compound, the Potency entry in [12], in test [4], in [5], in test [6], in test [7] and in [13] was “inactive” throughout. The Potency entry in test [10] and in test [11] was “inactive” in each case.
`CS(=O)(=O)c1ccc([C@@H](O)[C@@H](CO)NC(=O)C(Cl)Cl)cc1` came in with a parasite growth, % of control (lower = inhibition) in test [1] of 55.8%. The compound further gave a growth, % of control in test [2] of 56.8%. Moreover, in test [3], the viability (% of control) stood at 86.4%. In addition, the Potency entry in [12], in [4], in [10] and in test [11] was “inactive” in each case. Also, the Potency in test [5] was 13.2 µM (active); in test [6] it was 16.6 µM (active).
Regarding `CCOC(=O)[C@H](CCc1ccccc1)N[C@H]1CCc2ccccc2N(CC(=O)O)C1=O`, in test [1], the parasite growth, % of control (lower = inhibition) turned out to be 22.6%. Moreover, in test [2], the growth, % of control is 11.1%. Besides, in test [3], the viability (% of control) was found to be 22.3%. In addition, the Potency result in test [12], in test [4] and in test [10] was “inactive” throughout. For the same compound, the Potency in [5] was 23.5 µM (active); in test [6] it was 20.9 µM (active); in [7] it was 23.5 µM (active); in [13] it was 23.5 µM (active); in [11] it was “inactive and 23.5 µM (active)”.
As to `CC(=O)Oc1ccccc1C(=O)Nc1ncc([N+](=O)[O-])s1`, the parasite growth, % of control (lower = inhibition) in test [1] was 7.18% [at 57.5 µM]. Also, the growth, % of control in test [2] was 4.58% [at 57.5 µM]. The viability (% of control) in test [3] was 38.5% [at 92.2 µM]. Besides, the Potency in test [12] was 1.91 µM (active); in test [4] it was 1.71 µM (active) and inactive; in test [5], 21.5 µM (active); in test [6], 19.1 µM (active); in test [7], 21.5 µM (active); in test [13], 21.5 µM (active). Also, the Potency entry in [11] was “inactive and 13 µM (active)”. Further, the Potency result in test [10] is “inactive”.
As to `CNS(=O)(=O)Cc1ccc2[nH]cc(CCN(C)C)c2c1`, the parasite growth, % of control (lower = inhibition) in test [1] came out at 75.7%. Besides, in test [2], the growth, % of control worked out at 17.2%. The viability (% of control) in test [3] came to 117%. The Potency entry in test [12], in test [4], in test [5], in [6], in test [7] and in [9] was “inactive” throughout. Besides, the Potency entry in [10] and in test [11] was “inactive” throughout.
`Cn1c(=O)c2c(ncn2CC(O)CO)n(C)c1=O` (centres undefined) came in with a parasite growth, % of control (lower = inhibition) in test [1] of 96.6%. Besides, in [2], the growth, % of control came out at 56.5%. Further, the viability (% of control) in test [3] is 100%. In addition, the Potency entry in test [4], in test [5], in test [6], in test [7], in test [10] and in [11] was “inactive” throughout. Besides, the outcome in test [8] was inactive.
